Data: PubChem BioAssay (Tox21)
Inconclusive results are not listed. Entries that show only a call come without a potency. Values without a mark were called inactive. Calls of active or inactive are those of the source. Calls come from the whole dose curve; as a rule, active = well fitted curve in the direction sought with a large enough effect in the repeat runs; inconclusive = weak or mixed curves; inactive = no such curve, though single readings can be large; an effect the other way counts as inactive or inconclusive.

assay: qHTS RealTime-Glo MT Cell Viability Assay in HEK293 cells - 8 hour (AID 1224887); details: RealTime-Glo luminescence; series mostly up to 76.8 µM; note: nearly all actives have a fitted effect of over 50% in size; note: potency is the fitted concentration of half-maximal effect; for activity change, negative = cytotoxicity: top concentration of the series differs between compounds
Method in brief: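 Nonlytic bioluminescent viability monitoring. HEK293 at 600 cells/well with reagent; 5 h settle; compound transfer by pintool; plates held at 37 C and read at set time points.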

SMILES | activity change, negative = cytotoxicity | Potency
Nc1ccc(S(=O)(=O)Nc2ccnn2-c2ccccc2)cc1 | 7.76% [at 15.8 µM] | 
Nc1c2c(nc3ccccc13)CCCC2O (stereo not given) |  | inactive
C[N+](C)(C)CCCCCC[N+](C)(C)C |  | inactive
CCc1ccc(O)c(OC)c1 |  | inactive
OC(CCN1CCCCC1)(c1ccccc1)C1CC2C=CC1C2 (stereo not given) |  | inactive
C=CCS(=O)(=O)O |  | inactive
CN(C(=O)c1c(O)c2ccccc2n(C)c1=O)c1ccccc1 |  | inactive
COC(=O)CCSCCC(=O)OC |  | inactive
CC(C)(O)C(=O)c1ccccc1 |  | inactive
CCCCCOC(=O)CCCCC |  | inactive
OCCOc1ccc(OCCO)cc1 |  | inactive
N[C@H]1CN(c2c(F)cc3c(=O)c(C(=O)O)cn(C4C[C@H]4F)c3c2Cl)CC12CC2 (stereo not given in full) |  | inactive
COc1ccc2c(c1)c(CC(=O)OCC(=O)O)c(C)n2C(=O)c1ccc(Cl)cc1 |  | inactive
COc1ccc2c(c1)CCCC2=O |  | inactive
OC[C@]1(O)OC[C@@H](O)[C@H](O)[C@@H]1O |  | inactive
NC(=O)Nc1ccccc1 |  | inactive
CCS(=O)(=O)c1ccc(OC)c(C(=O)OC)c1 |  | inactive
COc1ccc(CCN(C)CCCC(C#N)(c2cc(OC)c(OC)c(OC)c2)C(C)C)cc1OC (stereo not given) |  | 21.3 µM (active)

SMILES | activity change, negative = cytotoxicity | Potency
CCCC(=O)O[C@]1(C(=O)CO)CC[C@H]2[C@@H]3CCC4=CC(=O)CC[C@]4(C)[C@H]3[C@@H](O)C[C@@]21C |  | inactive
CCCCCCOC(=O)CCCCC(=O)OCCCCCC |  | inactive
CCOC(C)(C)C |  | inactive
CCO/C([O-])=N/c1c[n+](N2CCOCC2)no1 |  | inactive
O=C1CCCCCCCCCCCN1 |  | inactive
C=C(C)CS(=O)(=O)O |  | inactive
Brc1c(NC2=NCCN2)ccc2nccnc12 |  | inactive
CCN1CCC[C@H]1CNC(=O)c1c(O)c(Cl)cc(Cl)c1OC |  | inactive
O=C(O)Cc1ccc(CCNS(=O)(=O)c2ccc(Cl)cc2)cc1 |  | inactive
CCOc1ccc(C(=O)OCCN(CC)CC)cc1 |  | inactive
CCOC(=O)CCC(C)=O |  | inactive
CCO[Si](CCC1CCC2OC2C1)(OCC)OCC (stereo not given) |  | inactive
CCN1CCC[C@H]1CNC(=O)c1cc(S(N)(=O)=O)ccc1OC |  | inactive
CC(C)=CCCC(C)CC(=O)O (stereo not given) |  | inactive
CCOC(=O)c1c(C)n(C)c2ccc(O)cc12 |  | inactive
COc1c(N2C[C@@H]3CCCN[C@@H]3C2)c(F)cc2c(=O)c(C(=O)O)cn(C3CC3)c12 |  | inactive
CC(C)OC(=O)c1ccccc1 |  | inactive

assay: A CellTox Green Cytotoxicity Assay to monitor cytotoxicity in HEK293 cells - 16 hour (AID 1224888); details: CellTox Green fluorescence; series mostly up to 76.8 µM; note: nearly all actives have a fitted effect of over 35% in size
Method in brief: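 Cytotoxicity was tracked continuously in HEK293 cells by a DNA-binding dye excluded from viable cells. Compounds were transferred in DMSO 5 h after seeding; fluorescence was recorded at intervals up to 40 h.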

SMILES | activity change | Potency
Nc1ccc(S(=O)(=O)Nc2ccnn2-c2ccccc2)cc1 | 2.29% [at 15.8 µM, active compounds read high] | 
Nc1c2c(nc3ccccc13)CCCC2O (stereo not given) |  | inactive
C[N+](C)(C)CCCCCC[N+](C)(C)C |  | inactive
CCc1ccc(O)c(OC)c1 |  | inactive
OC(CCN1CCCCC1)(c1ccccc1)C1CC2C=CC1C2 (stereo not given) |  | inactive
C=CCS(=O)(=O)O |  | inactive
COC(=O)CCSCCC(=O)OC |  | inactive
CC(C)(O)C(=O)c1ccccc1 |  | inactive
CCCCCOC(=O)CCCCC |  | inactive
OCCOc1ccc(OCCO)cc1 |  | inactive
COc1ccc2c(c1)c(CC(=O)OCC(=O)O)c(C)n2C(=O)c1ccc(Cl)cc1 |  | inactive
COc1ccc2c(c1)CCCC2=O |  | inactive
OC[C@]1(O)OC[C@@H](O)[C@H](O)[C@@H]1O |  | inactive
NC(=O)Nc1ccccc1 |  | inactive
CCS(=O)(=O)c1ccc(OC)c(C(=O)OC)c1 |  | inactive
COc1ccc(CCN(C)CCCC(C#N)(c2cc(OC)c(OC)c(OC)c2)C(C)C)cc1OC (stereo not given) |  | inactive
CCCC(=O)O[C@]1(C(=O)CO)CC[C@H]2[C@@H]3CCC4=CC(=O)CC[C@]4(C)[C@H]3[C@@H](O)C[C@@]21C |  | inactive
CCCCCCOC(=O)CCCCC(=O)OCCCCCC |  | inactive
CCOC(C)(C)C |  | inactive
CCO/C([O-])=N/c1c[n+](N2CCOCC2)no1 |  | inactive
O=C1CCCCCCCCCCCN1 |  | inactive
C=C(C)CS(=O)(=O)O |  | inactive
CCN1CCC[C@H]1CNC(=O)c1c(O)c(Cl)cc(Cl)c1OC |  | inactive
CCOc1ccc(C(=O)OCCN(CC)CC)cc1 |  | inactive
CCOC(=O)CCC(C)=O |  | inactive
CCN1CCC[C@H]1CNC(=O)c1cc(S(N)(=O)=O)ccc1OC |  | inactive
CC(C)=CCCC(C)CC(=O)O (stereo not given) |  | inactive
CCOC(=O)c1c(C)n(C)c2ccc(O)cc12 |  | inactive
COc1c(N2C[C@@H]3CCCN[C@@H]3C2)c(F)cc2c(=O)c(C(=O)O)cn(C3CC3)c12 |  | inactive
CC(C)OC(=O)c1ccccc1 |  | inactive

assay: qHTS RealTime-Glo MT Cell Viability Assay in HepG2 cells - 0 hour (AID 1224889); details: RealTime-Glo luminescence; series mostly up to 76.8 µM; note: nearly all actives have a fitted effect of over 50% in size; note: potency is the fitted concentration of half-maximal effect
Method in brief: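 HepG2 cells (600/well) were dispensed with RealTime-Glo reagents, incubated 5 h at 37 °C, then treated with compounds in DMSO for up to 40 h. Nonlytic NanoLuc luminescence reflecting viable cells was read at each stated time point.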

SMILES | activity change, negative = cytotoxicity | Potency
Nc1ccc(S(=O)(=O)Nc2ccnn2-c2ccccc2)cc1 | -1.91% [at 15.8 µM] | 
Nc1c2c(nc3ccccc13)CCCC2O (stereo not given) |  | inactive
C[N+](C)(C)CCCCCC[N+](C)(C)C |  | inactive
CCc1ccc(O)c(OC)c1 |  | inactive
OC(CCN1CCCCC1)(c1ccccc1)C1CC2C=CC1C2 (stereo not given) |  | inactive
C=CCS(=O)(=O)O |  | inactive
CN(C(=O)c1c(O)c2ccccc2n(C)c1=O)c1ccccc1 |  | inactive
COC(=O)CCSCCC(=O)OC |  | inactive
CC(C)(O)C(=O)c1ccccc1 |  | inactive
CCCCCOC(=O)CCCCC |  | inactive
OCCOc1ccc(OCCO)cc1 |  | inactive
N[C@H]1CN(c2c(F)cc3c(=O)c(C(=O)O)cn(C4C[C@H]4F)c3c2Cl)CC12CC2 (stereo not given in full) |  | inactive
COc1ccc2c(c1)c(CC(=O)OCC(=O)O)c(C)n2C(=O)c1ccc(Cl)cc1 |  | inactive
COc1ccc2c(c1)CCCC2=O |  | inactive
OC[C@]1(O)OC[C@@H](O)[C@H](O)[C@@H]1O |  | inactive
NC(=O)Nc1ccccc1 |  | inactive
CCS(=O)(=O)c1ccc(OC)c(C(=O)OC)c1 |  | inactive
COc1ccc(CCN(C)CCCC(C#N)(c2cc(OC)c(OC)c(OC)c2)C(C)C)cc1OC (stereo not given) |  | inactive

SMILES | activity change, negative = cytotoxicity | Potency
CCCC(=O)O[C@]1(C(=O)CO)CC[C@H]2[C@@H]3CCC4=CC(=O)CC[C@]4(C)[C@H]3[C@@H](O)C[C@@]21C |  | 2.13 µM (active)
CCCCCCOC(=O)CCCCC(=O)OCCCCCC |  | inactive
CCOC(C)(C)C |  | inactive
CCO/C([O-])=N/c1c[n+](N2CCOCC2)no1 |  | inactive
O=C1CCCCCCCCCCCN1 |  | inactive
C=C(C)CS(=O)(=O)O |  | inactive
Brc1c(NC2=NCCN2)ccc2nccnc12 |  | inactive
CCN1CCC[C@H]1CNC(=O)c1c(O)c(Cl)cc(Cl)c1OC |  | inactive
O=C(O)Cc1ccc(CCNS(=O)(=O)c2ccc(Cl)cc2)cc1 |  | inactive
CCOc1ccc(C(=O)OCCN(CC)CC)cc1 |  | inactive
CCOC(=O)CCC(C)=O |  | inactive
CCO[Si](CCC1CCC2OC2C1)(OCC)OCC (stereo not given) |  | inactive
CCN1CCC[C@H]1CNC(=O)c1cc(S(N)(=O)=O)ccc1OC |  | inactive
CC(C)=CCCC(C)CC(=O)O (stereo not given) |  | inactive
CCOC(=O)c1c(C)n(C)c2ccc(O)cc12 |  | inactive
COc1c(N2C[C@@H]3CCCN[C@@H]3C2)c(F)cc2c(=O)c(C(=O)O)cn(C3CC3)c12 |  | inactive
CC(C)OC(=O)c1ccccc1 |  | inactive
